Measured values: PubChem BioAssay (Tox21)
Inconclusive results are not listed. Active and inactive are the calls of the source. Unless noted, calls come from the whole dose curve; as a rule, active = well fitted curve in the direction sought with a large enough effect in the repeat runs; inconclusive = weak or mixed curves; inactive = no such curve, though single readings can be large; an effect the other way counts as inactive or inconclusive.

Experiments:
[1] = qHTS assay to identify small molecule antagonists of the retinoid acid receptor (RAR) signaling pathway - cell viability counter screen (AID 1159551); note: nearly all actives have a fitted effect of over 35% in size
Method in brief: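 C3RL4 cells were seeded overnight at 37 C, then treated with compounds plus 1 uM (final) retinol for 6 h at 37 C. Viability was read as ATP by CellTiter-Glo luminescence after 30 min at room temperature.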

[2] = qHTS assay to identify small molecule antagonists of the retinoic acid receptor (RAR) signaling pathway (AID 1159552; note: nearly all actives have a fitted effect of over 50% in size; note: potency is the fitted concentration of half-maximal effect)
Method in brief: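 Using a RARE-driven luciferase construct in C3RL4 cells, retinol at 1 uM final provided the agonist stimulus while compounds were co-applied. After 6 hours at 37 C, luminescence was recorded to flag inhibitors of retinol signaling.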

[3] = qHTS assay to identify small molecule agonists of the retinoic acid receptor (RAR) signaling pathway (AID 1159553)
Method in brief: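 C3RL4 cells carrying a RARE luciferase reporter were plated overnight at 37 C, then exposed to compounds in DMSO for 6 hr at 37 C and 5% CO2. Luminescence was read 30 min after luciferase reagent addition at room temperature.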

[4] = qHTS assay to identify small molecule antagonists of the estrogen related receptor (ERR) signaling pathway from Tox21 library - cell viability counter screen (AID 1224834); note: nearly all actives have a fitted effect of over 30% in size; note: potency is the fitted concentration of half-maximal effect
Method in brief: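 ERR reporter cells were plated 6 h before compound addition, then exposed to test compounds in DMSO for 17.5 h at 37 C. Viability was read as CellTiter-Fluor fluorescence after a 30-minute incubation at 37 C.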

[5] = target: Luciferin 4-monooxygenase (Photinus pyralis) (UniProt P08659); assay: qHTS assay to identify small molecule inhibitors of firefly luciferase (AID 1224835); note: series mostly up to about 120 µM; nearly all actives have a fitted effect of over 25% in size
Chain of Luciferin 4-monooxygenase (Photinus pyralis) (P08659 whole entry, looked up): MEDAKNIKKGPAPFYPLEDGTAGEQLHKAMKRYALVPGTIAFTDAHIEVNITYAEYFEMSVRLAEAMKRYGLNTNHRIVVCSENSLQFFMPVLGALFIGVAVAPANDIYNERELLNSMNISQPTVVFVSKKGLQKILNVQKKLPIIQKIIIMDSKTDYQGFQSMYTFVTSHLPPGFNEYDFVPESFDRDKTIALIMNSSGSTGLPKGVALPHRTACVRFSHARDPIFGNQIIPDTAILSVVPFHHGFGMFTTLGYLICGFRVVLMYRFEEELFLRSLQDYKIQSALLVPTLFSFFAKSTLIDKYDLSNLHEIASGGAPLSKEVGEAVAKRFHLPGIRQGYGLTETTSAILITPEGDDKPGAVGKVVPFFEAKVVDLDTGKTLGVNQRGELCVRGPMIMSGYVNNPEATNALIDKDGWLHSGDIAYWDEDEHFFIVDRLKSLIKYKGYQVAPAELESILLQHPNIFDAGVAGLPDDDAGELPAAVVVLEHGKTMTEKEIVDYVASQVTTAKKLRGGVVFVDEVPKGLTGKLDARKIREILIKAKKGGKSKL
Method in brief: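 Quantitative HTS format; KM concentrations of both substrates. Purified P. pyralis FLuc activity quantified from luminescence images.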

[6] = qHTS assay to identify small molecule agonists of the constitutive androstane receptor (CAR) signaling pathway - cell viability counter screen (AID 1224836); note: series mostly up to about 92 µM; nearly all actives have a fitted effect of over 45% in size
Method in brief: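 Multiplexed viability check: HepG2-CYP2B6-hCAR cells, 15-point compound dosing, 0.75 uM PK11195 final, 23 h at 37 C, CellTiter-Fluor fluorescence.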

[7] = qHTS assay to identify small molecule antagonists of the constitutive androstane receptor (CAR) signaling pathway - cell viability counter screen (AID 1224837); note: series mostly up to about 92 µM; nearly all actives have a fitted effect of over 45% in size
Method in brief: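 HepG2 cells stably expressing hCAR and a CYP2B6-2.2kb reporter were plated and pre-incubated 4 hr at 37 C/5% CO2, then given compounds at 15 concentrations plus 50 nM CITCO (final). After 23 hr, viability was read by CellTiter-Fluor fluorescence.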

[8] = target: Nuclear receptor subfamily 1 group I member 3 (Homo sapiens) (UniProt Q14994); assay: qHTS assay to identify small molecule antagonists of the constitutive androstane receptor (CAR) signaling pathway (AID 1224838); note: nearly all actives have a fitted effect of over 40% in size; note: potency is the fitted concentration of half-maximal effect
Chain of Nuclear receptor subfamily 1 group I member 3 (Homo sapiens) (Q14994 whole entry, looked up): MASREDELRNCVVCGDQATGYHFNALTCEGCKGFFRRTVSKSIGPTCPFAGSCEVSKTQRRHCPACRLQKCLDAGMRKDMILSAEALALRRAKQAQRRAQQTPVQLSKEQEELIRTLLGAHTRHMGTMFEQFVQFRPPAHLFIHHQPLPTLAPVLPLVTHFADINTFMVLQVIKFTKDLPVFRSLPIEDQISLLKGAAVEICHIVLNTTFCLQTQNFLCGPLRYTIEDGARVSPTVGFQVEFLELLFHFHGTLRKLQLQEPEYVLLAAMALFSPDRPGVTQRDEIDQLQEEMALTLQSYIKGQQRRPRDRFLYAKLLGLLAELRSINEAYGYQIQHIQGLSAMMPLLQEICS
Method in brief: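 HepG2 cells stably co-transfected with hCAR and a CYP2B6-2.2kb luciferase reporter were seeded 4 h before compound addition at 15 concentrations. Cells were stimulated with 50 nM CITCO (final) for 24 h at 37 C; luciferase luminescence was then read.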

[9] = qHTS assay to identify small molecule antagonists of the estrogen related receptor signaling pathway with the pleiotropic PPARgamma coactivator (PGC) from Tox21 10K library - cell viability counter screen (AID 1224840; active = well fitted cell-killing curve with a large enough effect in the repeat runs, not every such curve was filed as active; note: nearly all actives have a fitted effect of over 40% in size; note: potency is the fitted concentration of half-maximal effect)
Method in brief: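 PGC/ERR cells were seeded at 2,000 cells/well and left 6 hours at 37 C/5% CO2 before pin-tool addition of compounds in DMSO. After 17.5 hours at 37 C, CellTiter-Fluor was added and fluorescence read 30 minutes later.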

[10] = qHTS assay to identify small molecule antagonists of the estrogen related receptor signaling pathway with the pleiotropic PPARgamma coactivator (PGC) from Tox21 10K library (AID 1224841; call rule not given here; note: series mostly up to about 92 µM; actives are mostly falling curves and most rising ones were filed inactive; nearly all actives have a fitted effect of over 50% in size)
Method in brief: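 PGC/ERR reporter cells were seeded at 2,000 cells/well and held 6 hours at 37 C/5% CO2 before pin-tool addition of compounds in DMSO. After 18 hours at 37 C, One-Glo was added and luminescence read after 30 minutes at room temperature.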

[11] = qHTS assay to identify small molecule agonists of the estrogen related receptor signaling pathway with the pleiotropic PPARgamma coactivator (PGC) from Tox21 10K library (AID 1224842); note: nearly all actives have a fitted effect of over 15% in size
Method in brief: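 PGC/ERR reporter cells (NTP line) were seeded 2,000 per well, rested 6 h at 37 C/5% CO2, then pin-dosed with compounds in DMSO for 18 h at 37 C; luciferase read by One-Glo luminescence after 30 min at room temperature.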

[12] = qHTS assay to identify small molecule agonists of the RXR signaling pathway - cell viability counter screen (AID 1159529);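 note: HEK 293T cells carrying an RXR-alpha UAS beta-lactamase reporter; series mostly up to about 77 µM; nearly all actives have a fitted effect of over 50% in size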
Method in brief: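 Viability read-out for the RXR-alpha agonist qHTS: luminescent CellTiter-Glo signal after 30 min at RT. HEK 293T bla reporter cells, 2% charcoal-stripped FBS, 16 hr compound incubation; tetraoctyl ammonium bromide as cytotoxic control.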

[13] = target: Nuclear receptor subfamily 1 group I member 3 (Homo sapiens) (UniProt Q14994); assay: qHTS assay to identify small molecule agonists of the constitutive androstane receptor (CAR) signaling pathway (AID 1224839); note: nearly all actives have a fitted effect of over 15% in size; note: potency is the fitted concentration of half-maximal effect
Method in brief: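 Using human hepatoma HepG2 cells engineered with hCAR and a CYP2B6-2.2kb reporter, 15-concentration compound series were incubated 24 h alongside PK11195 at 0.75 uM final, with luminescence quantified afterwards.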

[14] = target: Thyrotropin receptor (Homo sapiens) (UniProt P16473); assay: qHTS assay to identify small molecule agonists of the thyroid stimulating hormone receptor (TSHR) signaling pathway (AID 1224843; calls by dose curve; note: nearly all actives have a fitted effect of over 45% in size)
Chain of Thyrotropin receptor (Homo sapiens) (P16473 whole entry, looked up): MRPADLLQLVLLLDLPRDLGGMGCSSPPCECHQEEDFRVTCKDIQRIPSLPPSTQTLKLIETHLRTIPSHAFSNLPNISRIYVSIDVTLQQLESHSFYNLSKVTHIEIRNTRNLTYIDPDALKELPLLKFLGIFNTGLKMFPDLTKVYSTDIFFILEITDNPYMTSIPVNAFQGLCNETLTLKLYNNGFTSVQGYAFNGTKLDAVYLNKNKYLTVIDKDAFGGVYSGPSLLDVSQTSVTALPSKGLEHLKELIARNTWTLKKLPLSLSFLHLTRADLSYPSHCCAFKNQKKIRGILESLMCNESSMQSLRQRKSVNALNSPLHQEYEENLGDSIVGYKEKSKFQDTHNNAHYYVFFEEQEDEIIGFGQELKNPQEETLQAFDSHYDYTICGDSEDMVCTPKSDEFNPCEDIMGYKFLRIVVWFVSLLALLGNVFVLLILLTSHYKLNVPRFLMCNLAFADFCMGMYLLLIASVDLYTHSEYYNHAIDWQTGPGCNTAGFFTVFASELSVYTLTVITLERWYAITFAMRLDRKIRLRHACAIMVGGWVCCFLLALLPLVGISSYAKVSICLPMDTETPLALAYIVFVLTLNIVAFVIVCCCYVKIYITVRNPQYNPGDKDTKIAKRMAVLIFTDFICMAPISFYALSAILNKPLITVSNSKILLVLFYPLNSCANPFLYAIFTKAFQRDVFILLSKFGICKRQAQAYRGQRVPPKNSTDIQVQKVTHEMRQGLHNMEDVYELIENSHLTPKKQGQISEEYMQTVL
Method in brief: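 Cell line HEK293 with TSHR; density 800/well. Exposure 30 min RT. Readout HTRF cAMP (cAMP-d2/anti-cAMP-cryptate), 1 h RT before reading.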

[15] = qHTS assay to identify small molecule antagonists of the estrogen related receptor (ERR) signaling pathway - cell viability counter screen (AID 1224818);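 note: series mostly up to about 46 µM; viability measured after 17.5 h of compound exposure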
Method in brief: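 ERR reporter cells plated 6 h at 37 C/5% CO2, then compounds in DMSO pin-transferred and incubated 17.5 h at 37 C. Viability read as CellTiter-Fluor fluorescence after 30 min at 37 C.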

[16] = qHTS assay to identify small molecule antagonists of the estrogen related receptor signaling pathway with the pleiotropic PPARgamma coactivator (PGC) cell viability counter screen (AID 1224822; note: series mostly up to about 46 µM)
Method in brief: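 PGC/ERR cells were seeded at 2,000 cells/well, rested 6 h at 37 C/5% CO2, then given compounds in DMSO by pin tool and incubated 17.5 h at 37 C. Viability came from CellTiter-Fluor fluorescence after 30 min.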

Measured: Potency

C1=Cc2ccccc2C1
not listed: [12] | [13] | [14] | [15] | [16]
inactive: all other assays above

C#CCOC(=O)[C@@H](C)Oc1ccc(Oc2ncc(Cl)cc2F)cc1
not listed: [1] | [9] | [14] | [15] | [16]
inactive: all other assays above

CC(Cc1cccc(C(F)(F)F)c1)NCCOC(=O)c1ccccc1 (stereo not given)
not listed: [8] | [10] | [11] | [12] | [15] | [16]
inactive: all other assays above

COCCCCCCCCOCCC[Si](C)(O[Si](C)(C)C)O[Si](C)(C)C
active: [8] 48.6 µM
inactive: [12] | [1] | [5] | [13]

N#CCc1cccc(C(F)(F)F)c1
inactive: [1] | [2] | [3] | [4] | [5] | [6] | [7] | [9] | [14]

CN(C)CC/C=C1\c2ccccc2COc2ccccc21
inactive: [1] | [3] | [15] | [16] | [4] | [6] | [8] | [14]
active: [2] 21.1 µM

C1CCC2OC2C1 (stereo not given)
inactive: [1] | [2] | [3] | [4] | [5] | [6] | [7] | [9] | [14]

CCCCC(CC)COCCCN (stereo not given)
not listed: [8] | [10] | [12] | [13] | [15] | [16]
inactive: all other assays above

CN(C)CC[C@@H](c1ccc(Br)cc1)c1ccccn1
not listed: [10] | [11] | [12] | [14]
inactive: all other assays above

COC(Cc1ccccc1)OC
not listed: [10] | [11] | [12] | [15] | [16]
inactive: all other assays above

CCCOc1ccc2nc(NC(=O)OC)[nH]c2c1
inactive: [12] | [2] | [3] | [5] | [6] | [7] | [13] | [9] | [14]

CC(=O)CC(=O)c1ccccc1
active: [8] 10.9 µM
inactive: [12] | [2] | [3] | [4] | [5] | [13] | [9] | [10]

O=c1[nH]cnc2ccccc12
inactive: [12] | [2] | [3] | [4] | [5] | [6] | [7] | [9] | [14]

CCOC(=S)SSC(=S)OCC
inactive: [12] | [1] | [4] | [6] | [7] | [14]

CCOC(=O)C1=C(C)NC(C)=C(C(=O)OC)C1c1cccc([N+](=O)[O-])c1 (stereo not given)
not listed: [4] | [10] | [11] | [12]
inactive: all other assays above

O=C1CCCCCO1
not listed: [1] | [10] | [11] | [15] | [16]
inactive: all other assays above

O=C(O)Cc1sc(-c2ccccc2)nc1-c1ccc(Cl)cc1
not listed: [8] | [12] | [13] | [15] | [16]
inactive: all other assays above

CN1CCC(OC(c2ccccc2)c2ccccc2)CC1
not listed: [10] | [11] | [12] | [13] | [15] | [16]
inactive: all other assays above

COc1ccc2[nH]c(S(=O)Cc3ncc(C)c(OC)c3C)nc2n1 (stereo not given)
inactive: [12] | [1] | [5] | [6] | [7] | [8] | [9] | [11]
active: [13] 26.6 µM

O=C(c1ccc(O)cc1)c1ccc(O)cc1
inactive: [12] | [2] | [3] | [4] | [6] | [7] | [9] | [10] | [14]

C=CC(=O)OCC(C)OCC(C)OCC(C)OC(=O)C=C (stereo not given)
inactive: [12] | [5] | [6] | [8] | [13]
active: [2] 61.1 µM | [4] 61.1 µM | [9] 54.5 µM

O=C(NN1CCCC1)NS(=O)(=O)c1ccc(Cl)cc1
not listed: [8] | [12] | [15] | [16]
inactive: all other assays above

CC1(C)CCC(C)(C)c2cc(NC(=O)c3ccc(C(=O)O)cc3)ccc21
inactive: [12] | [1] | [4] | [6] | [7] | [9] | [14]

CCN(CC)CCOC(=O)C1(c2ccccc2)CCCC1
not listed: [12] | [13] | [15] | [16]
inactive: all other assays above

COCCO
inactive: [1] | [2] | [3] | [4] | [5] | [6] | [7] | [8] | [9]
